# Data published in PubChem BioAssay.
# Activity calls are given as the source filed them.
# Tests used:
# [1] = optical density shifts of acrAB sulA E. coli – strain DRC41, OD650, 48 h, E. coli filamentation inducer project, primary screen (AID 1152); conditions: higher = more signal, called active from +8 up or from −8 down;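 also: E. coli MC1000 strain DRC41 lacking acrAB efflux pump and sulA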
# [2] = probe aLefty1 binding on compound microarray – biochemical, small-molecule microarray, 635/667 nm fluorescence, primary screen (AID 1153); conditions: higher = more signal;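 also: score merges spot fluorescence with signal-to-noise ratio from the scanned slide images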
# [3] = plasmodial surface anion channel blockers, osmotic lysis – cell-based, P. falciparum Indochina, OD700, 1 h, primary screen (AID 1154); conditions: P. falciparum Indochina infected RBC osmotic lysis, higher = more signal, called active from +8 up or from −8 down
# [4] = plasmodial surface anion channel blockers, osmotic lysis – cell-based, P. falciparum Indochina, OD700, 2 h, primary screen (AID 1155);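 also: lysis reports solute entry through the parasite surface anion channel PSAC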; conditions: P. falciparum Indochina infected erythrocytes, higher = more signal, called active from +8 up or from −8 down
# [5] = changes in parasitized red cell lysis, either direction – P. falciparum Indochina, OD700, 3 h, PSAC antagonist project, primary screen (AID 1156); conditions: P. falciparum-infected erythrocytes, osmotic lysis, higher = more signal, called active from +8 up or from −8 down
# [6] = plasmodial surface anion channel blockers, osmotic lysis – cell-based, P. falciparum Indochina, OD700, 18 h, primary screen (AID 1157); conditions: P. falciparum Indochina infected erythrocytes, osmotic lysis OD700, 18 h; higher = more signal, called active from +8 up or from −8 down
# [7] = S6 kinase pathway phospho-S6 level changes – cell-based, A549, cytoblot, luminescence, serum-stimulated, primary screen (AID 1158); conditions: 5 h, higher = more signal;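 also: serum-stimulated A549 lung adenocarcinoma cells; signal is phosphorylated S6 detected by cytoblot immunostaining with HRP secondary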
# [8] = target: NADPH oxidase 2 (Homo sapiens) (UniProt P04839); assay: compounds shifting NOX2 Amplex Red fluorescence – cell-based, HEK293-NOX2, PMA-stimulated, NOX inhibitor project, primary screen (AID 1159); conditions: 45 min, higher = more signal, called active from +8 up or from −8 down; also: test concentration not given here
# [9] = target: NADPH oxidase 4 (Homo sapiens) (UniProt Q9NPH5); assay: compounds shifting NOX4 Amplex Red fluorescence – cell-based, HEK293-NOX4, tetracycline-induced, NOX inhibitor project, primary screen (AID 1160); conditions: HEK293-NOX4, Amplex Red H2O2 fluorescence, 45 min; higher = more signal, called active from +8 up or from −8 down
# [10] = target: NADPH oxidase 5 (Homo sapiens) (UniProt Q96PH1); assay: compounds shifting NOX5 Amplex Red fluorescence – cell-based, HEK293-NOX5, NOX inhibitor project, primary screen (AID 1161); conditions: HEK293-NOX5, ionomycin, 45 min, higher = more signal
# [11] = compound effects on lung adenocarcinoma cell viability – A549, calcein-AM fluorescence, 48 h, basal, profiling panel (AID 1162); conditions: higher = more signal; also: test concentration not given here
# [12] = compound effects on differentiated 3T3-L1 adipocyte viability – cell-based, 3T3-L1 adipocytes, calcein-AM fluorescence, 48 h, basal, profiling panel (AID 1163); conditions: 3T3-L1 adipocytes viability, higher = more signal; also: test concentration not given here
# [13] = compound effects on hepatocellular carcinoma cell viability – HepG2, calcein-AM fluorescence, 48 h, basal, profiling panel (AID 1164); conditions: higher = more signal; also: test concentration not given here
# [14] = compound effects on multiple myeloma cell viability – MM1S, calcein-AM fluorescence, 48 h, basal, profiling panel (AID 1165); conditions: higher = more signal; also: test concentration not given here
# [15] = calcein-AM signal in unstimulated myeloma cells – cell-based, calcein-AM fluorescence, 48 h, PK04 Diversity Set, profiling panel (AID 1166); conditions: RPMI8226 myeloma viability, higher = more signal;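 also: cells grown under basal conditions without added stimulus; test concentration not given here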
# [16] = JC-1 mitochondrial signal, unstimulated HepG2 cells – cell-based, JC-1 fluorescence, 24 h, 100 nL compound, profiling panel (AID 1167); conditions: HepG2 mitochondrial potential, higher = more signal; also: test concentration not given here
# [17] = JC-1 mitochondrial signal, unstimulated adipocytes – cell-based, JC-1 fluorescence, 3T3-L1 adipocytes, 24 h, 100 nL compound, profiling panel (AID 1168); conditions: JC-1 mitochondrial fluorescence, higher = more signal, called active from +8 up or from −8 down; also: test concentration not given here
# [18] = JC-1 mitochondrial signal, unstimulated myeloma cells – cell-based, JC-1 fluorescence, RPMI8226, 24 h, 100 nL compound, profiling panel (AID 1169); conditions: JC-1 mitochondrial potential fluorescence, higher = more signal; also: test concentration not given here
# [19] = JC-1 mitochondrial signal, unstimulated MM1S myeloma – cell-based, JC-1 fluorescence, 24 h, 100 nL compound, profiling panel (AID 1170); conditions: MM1S mitochondrial potential, higher = more signal; also: test concentration not given here
# [20] = resazurin metabolic signal in A549 cells – cell-based, resazurin fluorescence, 24 h, PK04 Diversity Set, profiling panel (AID 1171); conditions: A549 viability, higher = more signal, called active from +8 up or from −8 down; also: test concentration not given here
# Sequence of NADPH oxidase 5 (Homo sapiens) (Q96PH1 whole entry, looked up): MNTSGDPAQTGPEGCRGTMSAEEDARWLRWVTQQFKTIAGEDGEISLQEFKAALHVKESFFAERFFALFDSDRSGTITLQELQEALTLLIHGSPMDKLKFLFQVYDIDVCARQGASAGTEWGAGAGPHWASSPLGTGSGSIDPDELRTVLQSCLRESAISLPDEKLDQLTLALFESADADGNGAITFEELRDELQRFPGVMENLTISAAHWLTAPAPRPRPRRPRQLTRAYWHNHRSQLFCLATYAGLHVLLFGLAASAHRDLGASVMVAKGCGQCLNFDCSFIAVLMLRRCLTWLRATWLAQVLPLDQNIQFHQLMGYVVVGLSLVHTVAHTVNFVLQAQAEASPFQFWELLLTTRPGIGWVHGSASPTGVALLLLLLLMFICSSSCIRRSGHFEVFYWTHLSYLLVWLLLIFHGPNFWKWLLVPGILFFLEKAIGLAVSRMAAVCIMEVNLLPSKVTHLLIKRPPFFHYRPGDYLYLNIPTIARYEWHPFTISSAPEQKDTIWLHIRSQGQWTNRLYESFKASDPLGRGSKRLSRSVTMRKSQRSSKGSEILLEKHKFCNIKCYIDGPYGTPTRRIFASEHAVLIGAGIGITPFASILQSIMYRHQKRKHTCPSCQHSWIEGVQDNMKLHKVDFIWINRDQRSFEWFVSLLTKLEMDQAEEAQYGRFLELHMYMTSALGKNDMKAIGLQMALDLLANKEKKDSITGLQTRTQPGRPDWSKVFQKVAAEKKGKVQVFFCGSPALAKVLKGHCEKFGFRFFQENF
# Sequence of NADPH oxidase 4 (Homo sapiens) (Q9NPH5 whole entry, looked up): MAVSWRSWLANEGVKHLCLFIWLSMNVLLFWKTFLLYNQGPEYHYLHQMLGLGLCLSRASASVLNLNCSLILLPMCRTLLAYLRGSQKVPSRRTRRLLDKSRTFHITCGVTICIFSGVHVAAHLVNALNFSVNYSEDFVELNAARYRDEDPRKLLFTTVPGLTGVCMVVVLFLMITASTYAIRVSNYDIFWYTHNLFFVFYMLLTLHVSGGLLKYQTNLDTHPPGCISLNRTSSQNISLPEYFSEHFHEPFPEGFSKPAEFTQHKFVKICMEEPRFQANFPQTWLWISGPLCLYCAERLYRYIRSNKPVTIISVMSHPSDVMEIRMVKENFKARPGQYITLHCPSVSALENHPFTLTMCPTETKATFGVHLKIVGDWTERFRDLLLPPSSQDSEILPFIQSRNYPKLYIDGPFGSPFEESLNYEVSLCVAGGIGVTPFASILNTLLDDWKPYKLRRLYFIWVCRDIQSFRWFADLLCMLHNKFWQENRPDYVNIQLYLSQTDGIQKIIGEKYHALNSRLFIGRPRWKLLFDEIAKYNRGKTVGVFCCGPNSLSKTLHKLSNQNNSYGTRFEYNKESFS
# Sequence of NADPH oxidase 2 (Homo sapiens) (P04839 whole entry, looked up): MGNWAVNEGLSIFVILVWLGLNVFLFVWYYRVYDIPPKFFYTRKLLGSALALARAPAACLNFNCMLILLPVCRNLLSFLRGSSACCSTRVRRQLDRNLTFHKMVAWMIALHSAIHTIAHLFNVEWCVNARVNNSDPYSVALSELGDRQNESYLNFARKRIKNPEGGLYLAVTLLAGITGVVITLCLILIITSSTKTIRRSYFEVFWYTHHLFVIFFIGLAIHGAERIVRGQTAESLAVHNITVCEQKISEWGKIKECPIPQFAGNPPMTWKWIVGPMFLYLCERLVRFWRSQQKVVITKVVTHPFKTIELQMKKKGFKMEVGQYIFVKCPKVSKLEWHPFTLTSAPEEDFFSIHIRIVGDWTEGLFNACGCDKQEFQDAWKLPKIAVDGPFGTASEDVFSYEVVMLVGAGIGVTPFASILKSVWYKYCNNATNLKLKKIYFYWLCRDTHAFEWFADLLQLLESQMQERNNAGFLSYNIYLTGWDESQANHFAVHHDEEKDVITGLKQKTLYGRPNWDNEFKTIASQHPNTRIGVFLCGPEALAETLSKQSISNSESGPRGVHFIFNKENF
Compound,z-score [1],composite z-score [2],z-score [3],z-score [4],z-score [5],z-score [6],z-score [7],z-score [8],z-score [9],z-score [10],z-score [11],z-score [12],z-score [13],z-score [14],z-score [15],z-score [16],z-score [17],z-score [18],z-score [19],z-score [20]
COCCOC(=O)N1C(=O)[C@@]2(c3cc(C#Cc4ccc(OC)cc4)ccc31)[C@H](c1ccc(OCCO)cc1)N1[C@H](c3ccccc3)[C@H](c3ccccc3)OC(=O)[C@H]1[C@@H]2C(=O)Nc1nc2ccccc2s1,0.905 (inactive),0.101,4.12 (inactive),2.5 (inactive),-0.16 (inactive),2.13 (inactive),0.0972,1.29 (inactive),0.402 (inactive),0.944,-0.922,0.829,-1.26,-0.569,-1.26,-2.86,3.99 (inactive),-0.735,-1.13,-0.285 (inactive)
C=CC[C@H](OC(=O)Nc1ccc(SC)cc1)c1ccc(OCCO)cc1,-0.393 (inactive),-0.0987,31 (active),17.3 (active),3.54 (inactive),1.58 (inactive),-0.161,-1.96 (inactive),-0.438 (inactive),-1.34,-0.542,-0.228,-0.91,-0.75,0.329,-1.68,-0.313 (inactive),-0.309,-0.227,0.631 (inactive)
C=CCNC(=O)[C@H]1[C@@H]2C(=O)O[C@@H](c3ccccc3)[C@@H](c3ccccc3)N2[C@@H](c2ccc(O)cc2)[C@]12C(=O)N(C(=O)OCCOC)c1ccc(C#CCC(C(=O)OC)C(=O)OC)cc12,-0.275 (inactive),0.139,5.56 (inactive),1.27 (inactive),-4.17 (inactive),0.516 (inactive),-0.016,1.95 (inactive),1.14 (inactive),1.52,1.1,-0.206,-0.615,-2.93,-4.49,-1.26,0.448 (inactive),-1.34,-1.83,0.979 (inactive)
COC(=O)[C@@]1(Cc2ccc(F)cc2)[C@H]2c3cc(C(=O)N(C)C)n(Cc4ccc(O)c(OC)c4)c3C[C@H]2CN1C(=O)c1ccccc1,-1.45 (inactive),0.681,3.77 (inactive),-0.164 (inactive),1.74 (inactive),-1.74 (inactive),2,-2.68 (inactive),-5.32 (inactive),-1.16,0.511,0.997,-0.269,-0.0229,-1.92,0.766,-0.475 (inactive),-0.379,-1.63,-0.88 (inactive)
O=C1O[C@H](c2ccccc2)[C@H](c2ccccc2)N2[C@H]1[C@@H](C(=O)N1CCCCCCC1)[C@]1(C(=O)Nc3ccc(C#CC4(O)CCCCCC4)cc31)[C@H]2c1ccc(O)cc1,0.507 (inactive),2.47,0.839 (inactive),0.222 (inactive),1.34 (inactive),0.491 (inactive),0.148,1.33 (inactive),0.803 (inactive),1.17,0.792,-0.597,1.68,-0.845,-1.59,-0.806,0.212 (inactive),-0.613,-0.515,0.0109 (inactive)
C=CCN1C(=O)[C@@]2(O[C@@H](CCO)[C@H]([Si](C)(C)c3ccc(OC)cc3)[C@H]2C)c2cc(N3CCOC3=O)ccc21,0.232 (inactive),-0.152,24.6 (active),12.6 (active),0.28 (inactive),2.21 (inactive),0.309,-2.41 (inactive),1.35 (inactive),-1.52,-2.23,1.33,-4.75,-2.77,-4.38,-2.9,1.25 (inactive),-1.08,-2.3,-3.36 (inactive)
COc1ccc(C(=O)Nc2cccc(CN3C(=O)[C@]4(O[C@H](CCn5cc([C@H](O)c6ccccc6)nn5)[C@@H]([Si](C)(C)c5ccc(OC)cc5)[C@@H]4C)c4ccccc43)c2)cc1,0.959 (inactive),0.051,1.23 (inactive),0.0918 (inactive),1.82 (inactive),-0.209 (inactive),0.871,-0.498 (inactive),0.245 (inactive),-0.305,-1.17,0.408,-2.1,-3.03,-2.99,2.27,-0.386 (inactive),-0.989,-1.12,-2.56 (inactive)
CC(C)C(=C=CC[C@@H](O)c1cccc(OCCO)c1)C[C@@H](O)COCc1ccccc1,1.74 (inactive),-0.504,12.8 (active),-0.6 (inactive),1.76 (inactive),-2.05 (inactive),3.5,-1.19 (inactive),-1.2 (inactive),-2.4,1.05,1.32,0.512,0.0108,0.442,0.427,0.686 (inactive),0.46,-0.794,0.151 (inactive)
COc1ccc([Si](C)(C)[C@H]2[C@H](CC(=O)N3CCC[C@H]3CO)O[C@@]3(C(=O)N(Cc4ccc(N5CCC5=O)cc4)c4ccccc43)[C@@H]2C)cc1,-0.691 (inactive),0.213,10 (active),1.8 (inactive),0.171 (inactive),0.746 (inactive),0.783,1.93 (inactive),1.63 (inactive),4.56,-0.428,0.303,-0.784,-2.65,-3.76,1.26,0.198 (inactive),-1.09,0.309,-0.737 (inactive)
